Most compounds without a hit are left out; they make up all but 6.9% or so of the library.
SW480 rerep = A quantitative high throughput screen for small molecules that induce DNA re-replication in SW480 colon adenocarcinoma cells; SW480 DNA re-replication, Hoechst DNA content imaging, 48 h; Potency, µM (top dose mostly 46.1 µM), for inactives: top-dose re-replication activation, most hits filed as activators; actives 1.8% (n = 340,000); AID 624297, 2012; further: potency means the concentration at half of the fitted maximal effect; % of control where 0% means no effect; nearly all actives have a fitted effect of over 55% in size
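First, 250 cells per well were seeded. Next, compound or vehicle (23 nL) was pinned in, plates sat 48 hr at 37 C. Finally Hoechst was added for 40 min before fluorescence scanning.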
MCF10A rereplic = A quantitative high throughput screen for small molecules that induce DNA re-replication in MCF 10a normal breast cells | MCF 10A DNA re-replication, Hoechst nuclear intensity, 48 h | AID 624296, 2012 | Potency, µM (highest dose often 46.1 µM), for the others: at the top dose activity, positive = re-replication, hits mostly activators | actives 2.9% (n = 350,000); further: potency means the concentration at half of the fitted maximal effect; % of control where 0% means no effect; nearly all actives have a fitted effect of over 50% in size
KB-3-1 tox = qHTS assay for MDR1-selective chemotherapeutics: Primary screen using the parental adenocarcinoma cell KB-3-1; Potency, µM (highest dose often 46.1 µM), actives largely listed as cytotoxic; AID 1347075, 2019; KB-3-1 viability, CellTiter-Glo ATP luminescence, 72 h; actives 1.4% (n = 400,000); further: potency means the concentration at half of the fitted maximal effect; on the % scale 0 is the no-effect control and ±100 the full control effect; nearly all actives have a fitted effect of over 60% in size
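Parental KB-3-1 adenocarcinoma cells in phenol-red-free DMEM with 10% FBS were pin-treated with compounds at several concentrations, incubated 72 h at 37 °C, and viability read by CellTiter-Glo luminescence; concentration-effect curves were fitted after normalization.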
Giardia kill = Small Molecules that selectively kill Giardia lamblia: qHTS; Giardia lamblia trophozoite viability; activity change, % at 7.66 µM, hits read low; AID 540267, 2011; actives 0.15% (n = 340,000); in the data active means activity change below about -80%; inconclusive means between about -30% and that limit;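 further: parasites exposed to compound for two days anaerobically before the ATP read; on the % scale 0 is the no-effect control and ±100 the full control effect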
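Compounds were tested on trophozoites seeded at 100 cells/well and held 48 hrs at 37 deg C anaerobically. An ATP-based luminescent kit measured the remaining live cells.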
KB-V1 cytotox = qHTS assay for MDR1-selective chemotherapeutics: Primary screen using the drug-selected MDR subline cells KB-V1 | KB-V1 MDR cells viability, CellTiter-Glo, 72 h | Potency, µM (series often up to 46.1 µM), most hits filed as cytotoxic | actives 3.4% (n = 400,000) | AID 1347076, 2019; further: potency means the concentration at half of the fitted maximal effect; on the % scale 0 is the no-effect control and ±100 the full control effect; nearly all actives have a fitted effect of over 60% in size
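Compound-treated KB-V1 multidrug-resistant cells, 72 h, 37 degrees C; viability by CellTiter-Glo. Fitted qHTS curves give the values.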
S-ASM inh = Inhibitors of Secretory Acid Sphingomyelinase (S-ASM): qHTS. Sphingomyelin phosphodiesterase (Homo sapiens), P17405. placental ASM, HMU-PC fluorogenic substrate, 60 min. Potency, µM (series often up to 57.5 µM), for inactives: at the highest dose activity change, negative = inhibition, usual class: inhibitors. actives 0.006% (n = 340,000). AID 504937, 2011; further: potency means the concentration at half of the fitted maximal effect
Target sequence (P17405 47-631 limits assumed): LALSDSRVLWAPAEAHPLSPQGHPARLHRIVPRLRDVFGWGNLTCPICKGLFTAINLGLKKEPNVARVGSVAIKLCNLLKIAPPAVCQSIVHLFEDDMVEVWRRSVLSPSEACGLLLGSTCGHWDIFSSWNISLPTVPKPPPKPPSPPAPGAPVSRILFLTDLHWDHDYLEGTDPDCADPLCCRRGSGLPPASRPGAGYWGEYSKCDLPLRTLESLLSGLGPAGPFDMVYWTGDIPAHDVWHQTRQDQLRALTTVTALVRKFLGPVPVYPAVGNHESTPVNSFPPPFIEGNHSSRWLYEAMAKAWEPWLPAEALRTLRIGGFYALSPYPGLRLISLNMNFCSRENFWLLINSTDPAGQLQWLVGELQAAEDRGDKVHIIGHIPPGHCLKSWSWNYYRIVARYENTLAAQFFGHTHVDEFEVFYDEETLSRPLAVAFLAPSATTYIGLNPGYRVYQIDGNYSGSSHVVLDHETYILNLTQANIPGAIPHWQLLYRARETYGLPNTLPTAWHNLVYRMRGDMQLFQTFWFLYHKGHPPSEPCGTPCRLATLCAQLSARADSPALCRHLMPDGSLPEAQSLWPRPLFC
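Fluorescence read-out (Ex 386 nm, Em 447 nm) after stopping the reaction at pH 10. Enzyme: ASM from human placenta; substrate HMU-PC0, 9 uM final; 60 min, 37 °C. Compound preincubation 10 min, ambient temperature.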
Numbers without * were called inactive; i = inactive; ? = inconclusive; / = no result shown. Unless noted, the call rests on the fitted dose curve; in most records, active means well fitted curve in the direction sought with a large enough effect; inconclusive means small, poorly fitted or top-dose-only effect, or another doubt; inactive means no such curve, though single readings can be large; an effect the other way counts as inactive or inconclusive.

SMILES	SW480 rerep	MCF10A rereplic	KB-3-1 tox	Giardia kill	KB-V1 cytotox	S-ASM inh
COc1cccc(CNC(=O)CCn2cnc3ccccc3c2=O)c1	/	/	i	/	i	/
CC(C)Cn1cc(C(=O)NCCCN2CCCC2=O)c2c3ccccc3n(C)c2c1=O	-1%	18%	i	3	5.8µM*	20%
C=CCn1c(SCC)nc2ccccc2c1=O	/	/	i	38	i	/
Cc1ccc(N2CCN(C(=O)C3CCC(CNS(=O)(=O)c4ccc(Br)s4)CC3)CC2C)cc1 (centres undefined)	/	/	i	/	i	/
N#C/C(=C/c1ccc(Sc2nc3ccccc3[nH]2)o1)c1cccc(F)c1	?	28%	i	0	7.3µM*	-6%
O=C1c2ccccc2C(=O)N1OS(=O)(=O)c1ccc(F)cc1	3%	4%	i	-28	i	3%
Cc1ccc2nc(-c3ccc(C)c(NC(=O)COc4ccccc4Cl)c3)oc2c1	/	/	?	/	i	/
CCCCNC(=O)CCCn1c(=O)c2ccccc2n(Cc2ccc(Cl)cc2)c1=O	/	/	i	/	i	/
COc1ccc(CN2CC[C@H]3C=CC[C@@H](C(=O)NCc4cccnc4)[C@H]3C2=O)cc1OC	/	/	i	/	i	/
CC(C(=O)Nc1ccc(Cl)cc1)c1ncc(C(F)(F)F)cc1Cl (centres undefined)	?	?	i	-2	26µM*	2%
O=C(CSc1nnc2scc(-c3ccc(Cl)cc3)n12)NCc1ccco1	0%	?	i	-3	23µM*	-1%
COc1cc(OC)c(C2=NOC(C(=O)Nc3cc(C)nn3-c3ccccc3)C2)cc1Cl (centres undefined)	1%	1%	i	-16	18µM*	-3%
CCc1c(C)sc(NC(=O)c2cc(-c3ccc(OC)c(OC)c3)on2)c1C#N	2%	5.2µM*	i	7	i	0%
CN(C)S(=O)(=O)c1ccccc1C#N	-6%	19%	i	-5	i	0%
Cc1nc2ccccc2n1CCc1nc2c3ccccc3nc(SCc3cccc(F)c3)n2n1	/	/	i	/	i	/
NC(=S)NNc1c(F)c(F)c(F)c(F)c1F	14%	15µM*	?	0	i	2%
COc1ccc(NC(=O)C2=C(C)Nc3nc(SCc4ccc(Cl)cc4)nn3C2c2cccc(OC)c2OC)cc1 (centres undefined)	/	/	i	/	i	/
COc1ccc(OC)c(Nc2nc3ccc(C)cc3n3cnnc23)c1	8%	18µM*	i	1	i	2%
COc1cccc(-n2cc(CN(C)Cc3nc(Cc4cccc(F)c4)no3)cn2)c1	2%	24%	i	3	i	6%
CN(C)CCCN(C(=O)c1ccc(S(=O)(=O)N(C)C2CCCCC2)cc1)c1nc2ccc(F)cc2s1	7%	-1%	i	-4	i	-6%
CC(=O)Nc1ccc(S(=O)(=O)Nc2cc(-c3cn4ccccc4n3)ccc2C)cc1	/	/	i	/	i	/
CCCCCCc1cc2cc(S(=O)(=O)c3ccc(F)cc3)c(=O)oc2cc1O	4.6µM*	2.3µM*	i	-16	?	i
CSc1cccc2sc(NC(=O)C3=COCCO3)nc12	-460%	6%	i	-8	i	5%
O=S(=O)(Nc1cccc2c1CCCC2)c1ccc(Cl)cc1	-77%	16µM*	?	-2	?	-8%
Cc1cc(C)cc(NC(=O)CSc2nnc(CN3CCOCC3)n2C)c1	-12%	13%	i	11	i	10%
SMILES	SW480 rerep	MCF10A rereplic	KB-3-1 tox	Giardia kill	KB-V1 cytotox	S-ASM inh
O=C(CN1CCN(Cc2ccc(F)cc2Cl)S1(=O)=O)Nc1ccc(F)cc1	/	/	i	/	i	/
O=C(COc1ccc([N+](=O)[O-])cc1)N(Cc1ccccc1)Cc1ccccc1	-1%	1%	i	-8	18µM*	1%
COc1cccc(NC(=O)C2CCC(CNS(=O)(=O)c3cccs3)CC2)c1 (centres undefined)	21µM*	?	?	-10	i	-2%
CNC(=O)c1cccc(NC(=O)C(C)c2ccc3cc(OC)ccc3c2)c1 (centres undefined)	-8%	-1%	i	17	?	-5%
CCC(=O)n1nc(-c2ccccc2)nc1SCC(=O)Nc1ccc(C)cc1	-19%	0%	i	11	21µM*	-6%
O=C(NCCN1CCN(c2ccccc2)CC1)c1cccn2c(=O)c3cc(Cl)ccc3nc12	-1%	4.1µM*	i	4	i	4%
COC(=O)c1ccc2nc(-c3ccc(Cl)cc3)c(CC3CCCCC3)n2c1	/	/	?	/	16µM*	/
COc1cc2cc(c1Cl)N(C)C(=O)CC(OC(=O)C(C)N(C)C(C)=O)C1(C)OC1C(C)C1CC(O)(NC(=O)O1)C(OC)C=CC=C(C)C2 (centres undefined)	?	?	?	?	0.46µM*	5%
COC(CNC(=O)C(=O)Nc1cc2c3c(c1)CCN3C(=O)CC2)OC	1%	-1%	?	-11	i	3%
CCCCN(CCCC)S(=O)(=O)c1ccc(NC(=O)c2ccc([N+](=O)[O-])cc2Cl)cc1	0%	-2%	?	-1	16µM*	-7%
CCN(Cc1ccccc1)S(=O)(=O)CCNC(=O)c1ccccc1	-6%	-5%	i	-15	21µM*	7%
CC1CCCN(C(=O)c2cn(-c3ccccc3)nc2-c2cccnc2)C1 (centres undefined)	-2%	0%	i	0	i	-1%
CCOc1ccc(C(=O)Nc2ccc(S(=O)(=O)N3CCCCC3c3cccnc3)cc2)cc1 (centres undefined)	/	/	?	/	i	/
CCOC(=O)N1CCC(NC(=O)c2cc(S(=O)(=O)N3CCc4ccccc43)cn2C)CC1	-1%	0%	?	-4	3.3µM*	-1%
Cc1ccc(C(=O)N/C(=C\c2ccc(-c3ccc(Cl)cc3)o2)C(=O)NCCCN(C)C)cc1	18µM*	?	?	-18	i	86%
COC(C(=O)Nc1ccc(S(=O)(=O)Nc2cccc3ccccc23)cc1)c1ccccc1 (centres undefined)	/	?	i	-1	18µM*	-9%
CC(=O)/C(=C/N(C)C)C(=O)Nc1ccc(Cl)cc1Cl	?	18µM*	i	0	i	6%
CC1=C(C(=O)Nc2ccccc2)C(C(C)C)n2nc(SCc3ccccc3C)nc2N1 (centres undefined)	/	/	i	/	i	/
c1ccc(Nc2nc(Nc3ccccc3)nc(-n3cccn3)n2)cc1	/	/	?	-8	i	/
CCCCNC(=O)C1CCN(c2nc(OC)nc(OC)n2)CC1	-1%	5%	i	2	21µM*	1%
CN(Cc1ccccc1)C(=O)c1ccccc1NC(=O)C1CC1	4%	-3%	i	3	i	2%
CCOc1ccc(S(=O)(=O)N2CCC(C(=O)OC(C)C(=O)N(C)C3CCCCC3)CC2)cc1 (centres undefined)	2%	-14%	?	5	?	-4%
